The record followed here is ChEMBL document CHEMBL4296182, “CO-ADD screening of NIH NCI Diversity Set V”.

Molecules are shown by their SMILES.

In the test the test system is Escherichia coli. Kind of test: Antibacterial activity against Escherichia coli ATCC 25922 (CO-ADD:GN_001); MIC in CAMBH media using NBS plates, by Resazurin F(560/590). The class given is functional. The note with it: Concentration 20 uM, ASSAY_TEST Inhibition of Bacterial Growth, detection method Resazurin, Fluorescence (ex560/em590), MEDIA CAMHB, plate type 384well, CORNING #3640, time 18 hr.
With `Cn1c(=O)c2c(nc(N3CCOCC3)n2C)n(C)c1=O`, the Inhibition turned out to be 2.94%. Under `N#CC1=C(Nc2ccccc2Cl)SC(c2ccncc2)NC1=O` (centres undefined) stands -3.11%. Consider `CC(C)c1ccc(-c2nc3ccccc3s2)cc1`, for which the Inhibition was found to be 4.01%. Consider `Nc1cc2c3c(cccc3c1)C(=O)N(CCN1CCCC1)C2=O`, for which the Inhibition amounted to 2.48%. Turning to `O=C1NCN(CCO)CN1`, the Inhibition worked out at 8.55%.

Turning to `c1ccc(-c2cc3ccccc3[nH]2)cc1` [2-PHENYL-1H-INDOLE], the Inhibition is listed as 16.97%. Under `FC(F)(F)c1nc2nc(Cl)c(Cl)nc2n1CCCN1CCOCC1` stands -16.14%; under `CCOC(=O)c1cc2c(OC)c(OC)ccc2c2ncc(C#N)c(O)c12`, -22.93%; under `NC(CC(=O)Nc1cc(C(F)(F)F)ccc1Cl)=NO`, -6.61%.

Consider `CCOc1ccc(NC(=O)Nc2cc(C(C)C)ccc2C)cc1`, for which the Inhibition was -12.49%.

For `CN1CN(C)C(c2ccncc2)=C1c1ccncc1`, the Inhibition was -2.65%. Turning to `N#Cc1nnn(-c2ccc(Cl)cc2)c1N`, the Inhibition came to 11.71%. With `CCOC(=O)CSc1nc2nc(Cl)c(Cl)[nH]c-2n1`, the Inhibition is on record as -0.86%.

Regarding `Cn1c(=O)c2c(nc(Cc3ccc(N)cc3)n2C)n(C)c1=O`, the Inhibition is reported as 1.69%.

As to `CCC(C)(C)c1ccc(Oc2cccc(C(=O)O)c2)cc1`, the Inhibition is recorded as -8.34%. Consider `CNC(=O)Nc1ccc(S(N)(=O)=O)cc1`, for which the Inhibition is recorded as -4.85%.

In the case of `CCOC(=O)CCCN(c1[nH]c(C)c(C)c1C#N)S(=O)(=O)c1ccc(C)cc1`, the Inhibition is given as 15.68%. Take `COc1cc(Cl)c(CC(=O)c2c[nH]c3ccccc23)cc1OC`: the Inhibition is -1.53%.

Consider `N#CC1=C(Nc2ccccc2Cl)SC(c2ccccc2O)NC1=O` (centres undefined), for which the Inhibition is 4.44%.
